The assay relates to Ba/F3 Cytotoxicity. The assay is described as follows: JAK2V617F project follow-up: kinase, reporter, cytotoxicity – HEL and Ba/F3 cells, late-stage follow-up (AID 2165). The following applies: JAK2V617F panel: kinase, IRF1 reporter.

Each structure is given as a SMILES string. A number with no mark means an inactive call. The source made the active and inactive calls. Rule as the data show it: active = IC50 below about 9 µM; inactive = the rest.

Results on 37 compounds are retold here after PubChem BioAssay AID2165 (The Scripps Research Institute Molecular Screening Center, 2009).

For the compound `Cc1ccc(O)c(NC(=O)COc2ccc(C3CCCCC3)cc2)c1`, the half-inhibitory concentration (IC50) (usually the concentration that inhibits the measured activity by half) was 3.91 µM (active).
For the compound `Cc1ccc(O)c(NC(=O)COc2ccccc2Cl)c1`, the IC50 was 0.0217 µM (active).
To `Cc1[nH]c(=O)c(C(=O)C=Cc2ccc(C(C)C)cc2)c2c1CCCC2` belongs 2.74 µM (active).
To `Cc1cccc(OCC(=O)Nc2ccc(C)c(C)c2)c1` belongs above 40 µM; to `COc1cccc(Nc2ncnc3cc(OC)c(OC)cc23)c1`, above 40 µM.
The result for `Cc1ccc(O)c(NC(=O)COc2ccc(Cl)cc2)c1` reads 1.39 µM (active); that for `Cc1ccc(C=CC(=O)c2c3c(c(C)[nH]c2=O)CCCC3)cc1`, 3.34 µM (active).
On to `Cc1[nH]c(=O)c(C(=O)C=Cc2cccc(Br)c2)c2c1CCCC2`, for which the half-maximal inhibitory concentration (IC50) is 0.67 µM (active).
The result for `Cc1[nH]c(=O)c(C(=O)C=Cc2ccc(Cl)cc2)c2c1CCCC2` reads 2.48 µM (active).
To `COc1cc2ncnc(Sc3ccc(C)cc3)c2cc1OC` belongs 3.68 µM (active); to `CCS(=O)(=O)c1ccc(O)c(NC(=O)COc2cccc(C)c2)c1`, above 40 µM; to `Cc1ccc(O)c(NC(=O)COc2ccccc2C)c1`, 3.84 µM (active).
As to `COc1ccccc1OCC(=O)Nc1cc(C)ccc1O`, the IC50 was 0.018 µM (active).
To `c1ccc(Nc2ncnc3ccccc23)cc1` belongs above 40 µM; to `Cc1cc(C)cc(NC(=O)COc2cccc(C)c2)c1`, above 40 µM; to `COc1cc2ncnc(Nc3cccc(Cl)c3)c2cc1OC`, above 40 µM.
As for `COc1cc2ncnc(Nc3cccc(C)c3)c2cc1OC`, the IC50 was above 40 µM.
To `CCc1cccc(Nc2ncnc3cc(OCCOC)c(OCCOC)cc23)c1` belongs above 40 µM; to `O=C(COc1ccccc1)Nc1ncccn1`, above 40 µM.
To `CC(C)c1cc(C=C(C#N)C(=O)NCCCc2ccccc2)cc(C(C)C)c1O` belongs 4.29 µM (active).
To `COc1cc2ncnc(N[C@H](C)c3ccccc3)c2cc1OC` belongs 3.19 µM (active).
For the compound `C=CCNc1ncnc2cc(OC)c(OC)cc12`, the IC50 was above 40 µM.
The result for `Cc1ccc(O)c(NC(=O)COc2cc(C)c(Cl)c(C)c2)c1` reads 6.17 µM (active); that for `COc1cc2ncnc(Nc3ccccc3)c2cc1OC`, above 40 µM.
To `COCCOc1cc2nc[nH]c(=O)c2cc1OCCOC` belongs above 40 µM; to `Cc1ccc(O)c(NC(=O)COc2cccc(C)c2C)c1`, above 40 µM; to `Cc1cccc(NC(=O)COc2cccc(C)c2)c1`, above 40 µM.
The result for `N#C/C(=C\c1ccc(O)c(O)c1)C(=O)NCCCCc1ccccc1` reads 0.33 µM (active).
As to `CCC(C)Nc1ncnc2cc(OC)c(OC)cc12` (configuration not stated), the IC50 was above 40 µM.
To `Cc1cccc(OCC(=O)Nc2ccccc2F)c1` belongs above 40 µM.
To `COc1cc2ncnc(Nc3ccc(O)c(Br)c3)c2cc1OC` belongs 3.64 µM (active); to `Cc1cc(C)c(C(=O)/C=C/c2ccccc2F)c(=O)[nH]1`, 0.69 µM (active).
On to `COc1cc2ncc(-c3ccccc3)nc2cc1OC`, for which the IC50 was above 40 µM.
To `COc1ccc(Cl)cc1NC(=O)NC(C)c1ccncc1` (configuration not stated) belongs above 40 µM; to `COc1cc2ncnc(NC(C)C)c2cc1OC`, above 40 µM.
To `N#CC(=Cc1ccc(O)c(O)c1)C(=S)NCc1ccccc1` belongs 1.09 µM (active); to `COc1cc(C=C(C#N)C(N)=O)cc(CSc2ccccc2)c1O`, above 40 µM.
